# The whole screen tested about 640,000 compounds, of which about 9,300 (1.5%) were called active. For the sample, actives were picked, then their nearest neighbours and some compounds at random. Values without a mark were called inactive. Rule as the data show it: active = inhibition above about 32%; inactive = the rest.
# Assay: TEAD-YAP interaction inhibition, primary screen, TEAD-YAP interaction inhibitor project, luminescence, HEK-TIYL cells (AID 1259422);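 also: 0% = median of test compound wells and 100% = reference inhibitor wells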
# Conditions: TEAD-Gal4/YAP UAS-luciferase luminescence, at 9.12 µM, stronger effect = higher value
row,Structure (SMILES),inhibition
1,Cc1cc(C)c(OCCn2c(-c3ccc(Cl)cc3)nc3ccccc3c2=O)c(C)c1,-10.6%
2,N#Cc1ccsc1NC(=O)COC(=O)CC12CC3CC(CC(C3)C1)C2,-33.5%
3,COc1cccc(/C=C/C(=O)c2ccc3c(c2)OCCO3)c1,-34.3%
4,C=CCNS(=O)(=O)c1cc(C(=O)Nc2ccccc2C(F)(F)F)ccc1F,-7.91%
5,O=C(c1n[nH]c(=O)c2ccccc12)N1CCN(Cc2ccccc2)CC1,-7.02%
6,CC(C)C(=O)NCC1CCC2(CCN(Cc3nc(-c4ccccc4)cs3)CC2)O1 (configuration not stated),96.7% (active)
7,Cc1cc(Nc2ccc3c(c2)OCO3)nc(Nc2cccc(N(C)C)c2)n1,2.34%
8,Cn1c(SCC(=O)c2ccc3c(c2)OCO3)nnc1-c1cccs1,-1.64%
9,Cc1cc(NC(=O)c2c(F)cccc2Cl)ccc1N1CCCCC1=O,-2.91%
10,COc1ccc(-c2nc3c(C#N)c(CC#N)nn3cc2C)cc1F,7.27%
11,COC(=O)C1=C(C)NC2=C(C(=O)CC(c3cccs3)C2)C1c1cccc(OCc2ccccc2)c1 (configuration not stated),15.8%
12,Cn1nccc1Nc1cc(Nc2ccc(N3CCOCC3)cc2)ncn1,2.78%
13,CCOc1ccccc1-c1noc(-c2cccs2)n1,-16.8%
14,Cc1nc2sccn2c1C(=O)NCc1cccc(Cl)c1,12.9%
15,O=C(Cn1cc([N+](=O)[O-])cn1)Nc1ccc(-c2noc(-c3ccccc3F)n2)cc1,-22%
16,Cc1cc(/C=C2\Sc3ccccc3N2C)cc(C)[n+]1CCO,73.5% (active)
17,OCCNc1nc(Nc2ccc(N3CCOCC3)cc2)nc2c1ncn2-c1ccccc1,28.7%
18,CCC(=O)N(Cc1ccco1)Cc1cc2cc3c(cc2[nH]c1=O)OCCO3,-9.49%
19,O=c1cc(-c2ccccc2)[nH]c2nc(Cl)ccc12,50.5% (active)
20,CCOC(=O)Nc1cc(=O)c2cc(C)ccc2o1,41.8% (active)
21,CC(C#N)OC(=O)c1ccc(N2CC(O)=C(c3nc4ccccc4s3)C2=N)cc1 (configuration not stated),5.73%
22,CC(=O)NC1=NN(C(C)=O)C(C)(c2ccc(C)cc2)S1 (configuration not stated),10.1%
23,Cc1cc(/C=C2/C(=N)N3C=CSC3=NC2=O)c(C)n1-c1ccccc1F,86.4% (active)
24,CCOc1ccc(Br)cc1CSC(=N)N,55.7% (active)
25,O=C1c2ccc(Br)cc2C(=O)N1CNc1cccc(F)c1,2.19%
26,Cc1ccc(F)cc1NC(=O)Cc1nn(C)c(=O)c2ccccc12,29.9%
27,Cc1ncn(-c2ccc(Nc3nccc(-c4cc(C#N)cc(NC5CCN(C)CC5)c4)n3)cc2)n1,16.9%
